Molecules are shown by their SMILES. Compounds without any hit were thinned out: in the full panel of roughly 83,000, 20% have a hit.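 Assay: single dose, 48 h. Readout: percent growth (0 = no net growth; negative = cell death). Active: <10.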 Values without a mark were called inactive. Activity calls are given as the source filed them.

Consider eight compounds from PubChem BioAssay (NCI).

Holding throughout (experiment): NCI-60 one-dose screen, 48 h (100 = growth as untreated, 0 = no growth, -100 = all killed)
The test system of one test is DU-145 prostate. The conditions noted are these: 10 µM unless noted.
For the next test, the system named is K-562 leukemia. The conditions noted are these: 10 µM unless noted.
The next test deals with MALME-3M melanoma. The conditions noted are these: 10 µM unless noted.
The test system of another test is MDA-MB-231 breast. The conditions noted are these: 10 µM unless noted.
The next test has as its system RXF 393 renal. The conditions noted are these: 10 µM unless noted.
In another test the test system is SF-268 CNS. The conditions noted are these: 10 µM unless noted.
Another test relates to SF-295 CNS. The conditions noted are these: 10 µM unless noted.
In the next test the test system is SF-539 CNS. The conditions noted are these: 10 µM unless noted.
In another test the test system is UACC-257 melanoma. The conditions noted are these: 10 µM unless noted.
The subject of the next test is M14 melanoma. The conditions noted are these: 10 µM unless noted.
The test system of the next test is HCT-15 colon. The conditions noted are these: 10 µM unless noted.
The subject of the next test is SNB-75 CNS. The conditions noted are these: 10 µM unless noted.
Another test relates to SNB-19 CNS. The conditions noted are these: 10 µM unless noted.
The subject of another test is U251 CNS. The conditions noted are these: 10 µM unless noted.
The subject of another test is PC-3 prostate. The conditions noted are these: 10 µM unless noted.
The test system of the next test is SK-MEL-5 melanoma. The conditions noted are these: 10 µM unless noted.
A further test has as its system UACC-62 melanoma. The conditions noted are these: 10 µM unless noted.
The test system of the next test is SK-MEL-28 melanoma. The conditions noted are these: 10 µM unless noted.
A further test has as its system HT29 colon. The conditions noted are these: 10 µM unless noted.
A further test concerns LOX IMVI melanoma. The conditions noted are these: 10 µM.

Consider `COc1ccc(Cc2nn(CC(=O)N/N=C/c3ccc(F)cc3)c(=O)c3c(C)noc23)cc1`, for which the growth in the test with DU-145 prostate is 40%; in the test on K-562 leukemia, 70.1%; with MALME-3M melanoma, -0.917% (active); with MDA-MB-231 breast, 31.3%; in the test on RXF 393 renal, -26% (active); in the test on SF-268 CNS, 46.7%. The growth with SF-295 CNS was -19.3% (active); with SF-539 CNS, 57.1%; in the test on UACC-257 melanoma, 54.3%; in the test with M14 melanoma it was 50.8%; with HCT-15 colon, 67.2%; in the test with SNB-75 CNS, -17.4% (active). For the same compound, the growth in the test with SNB-19 CNS was 20.1%; in the test with U251 CNS it was 17.8%; with PC-3 prostate it was 35.9%; with SK-MEL-5 melanoma, 82.2%; in the test with UACC-62 melanoma, 44.4%; in the test on SK-MEL-28 melanoma, 35.9%.

For the compound `COc1ccc(C2=NN(C(C)=O)C(c3ccc(OCc4ccc(Cl)cc4)c(OC)c3)C2)cc1OC` (stereo not drawn), the growth in the test on DU-145 prostate is 51.3%; with K-562 leukemia, 31%; with MALME-3M melanoma, 48.1%; with MDA-MB-231 breast it was 69.6%; in the test on RXF 393 renal, 52.9%; in the test with SF-268 CNS, 47.1%. Also, the growth is 37.8% in the test with SF-295 CNS; 63.8% with SF-539 CNS; 40.2% in the test on UACC-257 melanoma; 27.9% in the test on HCT-15 colon; 40.1% in the test with HT29 colon; 61.3% in the test with SNB-75 CNS. For the same compound, the growth is 51.4% in the test with SNB-19 CNS; 46.8% with U251 CNS; 23.6% in the test on PC-3 prostate; -9.52% (active) in the test on SK-MEL-5 melanoma; 34% in the test with UACC-62 melanoma; 56.8% with SK-MEL-28 melanoma.

Take `CC(C)CSc1nc(NCCc2c[nH]c3ccccc23)c(C#N)c(-c2ccccc2)n1`: the growth was 66.8% in the test with DU-145 prostate; 20.5% in the test on K-562 leukemia; 91.8% in the test on MALME-3M melanoma; 38.3% in the test on MDA-MB-231 breast; 32.5% in the test with RXF 393 renal; 67.4% in the test with SF-268 CNS. The growth was 68.7% in the test on SF-295 CNS; 62.5% with SF-539 CNS; 97.4% in the test on UACC-257 melanoma; 74.5% in the test on M14 melanoma; 22.6% in the test on HCT-15 colon; 82.8% in the test with SNB-75 CNS. Also, the growth in the test with U251 CNS is 33.5%; in the test on PC-3 prostate it was 17.8%; in the test with SK-MEL-5 melanoma, 27.3%; with UACC-62 melanoma, 77.3%; in the test with LOX IMVI melanoma, 33.3%; in the test on SK-MEL-28 melanoma it was 87.3%.

For `COc1ccc2oc3c4[nH]c5ccccc5c4c4c(c3c2c1)C(=O)N(C(=O)OC(C)(C)C)C4=O`, the growth in the test with DU-145 prostate is 6.06% (active); in the test on K-562 leukemia, 3.78% (active); in the test with MALME-3M melanoma it was -24.9% (active); in the test on MDA-MB-231 breast, 8.48% (active); in the test with RXF 393 renal it was -0.96% (active); in the test on SF-268 CNS, 4.9% (active). Further, the growth in the test with SF-295 CNS was -26.7% (active); in the test on SF-539 CNS it was -24.8% (active); in the test with UACC-257 melanoma, -52.9% (active); with HCT-15 colon, -23.2% (active); in the test on HT29 colon it was -32% (active); in the test with SNB-75 CNS, -3.78% (active). For the same compound, the growth with SNB-19 CNS is 11.8%; in the test with U251 CNS it was 4.43% (active); with PC-3 prostate, -12.9% (active); in the test with SK-MEL-5 melanoma, -99.3% (active); in the test on UACC-62 melanoma, -77.3% (active); in the test with SK-MEL-28 melanoma it was -45.5% (active).

For the compound `COc1ccc(CCC2c3c(cc4c(c3OC)OCO4)CCN2C)cc1` (stereo not drawn), the growth in the test with DU-145 prostate is 5.2% (active); in the test with K-562 leukemia it was 3.01% (active); with MALME-3M melanoma it was -98.4% (active); in the test on MDA-MB-231 breast, -80.8% (active); with RXF 393 renal, -35% (active); with SF-268 CNS it was 10.2%. Also, the growth was -65.2% (active) in the test with SF-295 CNS; -99.9% (active) in the test with SF-539 CNS; -65.7% (active) in the test on UACC-257 melanoma; -16.4% (active) with HCT-15 colon; -45.6% (active) in the test with HT29 colon; 2.42% (active) in the test with SNB-75 CNS. The growth in the test on SNB-19 CNS is -2.75% (active); in the test with U251 CNS it was -90.4% (active); in the test with PC-3 prostate it was 3.75% (active); in the test with SK-MEL-5 melanoma, -98.9% (active); in the test with UACC-62 melanoma, -95.7% (active); with LOX IMVI melanoma it was -100% (active). The growth in the test on SK-MEL-28 melanoma is -98.3% (active).

Turning to `CC1(C)CC[C@]2(C(=O)O)CC[C@]3(C)C(=CCC4[C@@]5(C)C[C@@H](O)[C@@H]6OC(c7ccccc7F)OC[C@@]6(C)C5CC[C@]43C)C2C1` (stereo partly drawn), the growth with DU-145 prostate is 20%; with K-562 leukemia, 12.8%; with MALME-3M melanoma, 28.6%; in the test on MDA-MB-231 breast it was 20.5%; with RXF 393 renal, -14.5% (active); with SF-268 CNS, 14.3%. Besides, the growth in the test on SF-295 CNS was -0.465% (active); with SF-539 CNS it was 5.14% (active); in the test with UACC-257 melanoma, 24.2%; with HCT-15 colon, 5.25% (active); in the test on HT29 colon, 2.5% (active); in the test on SNB-75 CNS, 29.1%. The growth in the test with SNB-19 CNS is 20.3%; in the test on U251 CNS, 3.62% (active); in the test on PC-3 prostate it was 16%; in the test on SK-MEL-5 melanoma, -34.6% (active); with UACC-62 melanoma it was 0.203% (active); with LOX IMVI melanoma it was -1.57% (active). Also, in the test with SK-MEL-28 melanoma, the growth is 19.7%.

Regarding `C#CCOc1ccc(/C=N/Nc2nc(-c3ccc(Cl)cc3)cs2)cc1OC`, the growth is 81.5% in the test with DU-145 prostate; 26.2% with K-562 leukemia; 91.6% in the test with MALME-3M melanoma; 77.1% in the test with MDA-MB-231 breast; 27.1% in the test with RXF 393 renal; 73.8% with SF-268 CNS. Besides, the growth is 77.4% in the test on SF-295 CNS; 70.6% with SF-539 CNS; 45.5% in the test on UACC-257 melanoma; 61.1% in the test on M14 melanoma; 45.7% in the test with HCT-15 colon; 80.1% in the test with SNB-75 CNS. Further, the growth with SNB-19 CNS was 74.6%; in the test with U251 CNS, 64.6%; in the test on PC-3 prostate, 29.9%; in the test with SK-MEL-5 melanoma, 6.66% (active); in the test with UACC-62 melanoma, 54.7%; in the test on LOX IMVI melanoma, 58.6%. Besides, in the test on SK-MEL-28 melanoma, the growth was 79.5%.

On to `COC(OC)C1=C(C)OC(N)=C(C#N)C12C(=O)Nc1ccccc12` (stereo not drawn), for which the growth with DU-145 prostate was 105%; in the test on K-562 leukemia it was 82%; in the test with MALME-3M melanoma, 87.2%; in the test on MDA-MB-231 breast, 102%; with RXF 393 renal, 109%; in the test with SF-268 CNS it was 104%. In addition, the growth in the test with SF-295 CNS was 138%; in the test with SF-539 CNS it was 100%; in the test with UACC-257 melanoma, 100%; with HCT-15 colon it was 94.6%; with HT29 colon, 102%; in the test with SNB-75 CNS it was 103%. In addition, the growth is 97% with SNB-19 CNS; 99.4% in the test on U251 CNS; 92.8% in the test with PC-3 prostate; 92.4% in the test on SK-MEL-5 melanoma; 81.1% with UACC-62 melanoma; 28.4% in the test on LOX IMVI melanoma. For the same compound, the growth with SK-MEL-28 melanoma was 85%.
